# PubChem BioAssay
# “And” between values parts separate entries of the source, which are not always exact repeats. Equal entries are not always repeated. The source made the active and inactive calls. Cut-off read from the data, not from the text of the source, unless noted: active = parasite load remaining mostly below about 12% (no sharp cut-off); inactive = mostly above about 10%.
# Key:
# [1] = liver-stage malaria parasite growth inhibition, primary screen, cell-based, HepG2, luciferase luminescence, HepG2 viability (AID 624349);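 note: 100% = mean of DMSO negative control wells on the same plate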; details: P. berghei liver stage in HepG2, luciferase luminescence, concentration not given here; parasite load remaining: stronger effect = lower value; viability: measured here: HepG2 viability without parasites
# [2] = stimulators of nuclear beta-catenin in C2C12, primary screen, imaging, WNT3A-conditioned medium, mouse C2C12, NPC library (AID 1117326; in the data active = nuclear beta-catenin stimulation mostly above about 4.2%, no sharp cut-off; inactive = mostly below about 10%); details: stronger effect = higher value
# [3] = stimulators of insulin release from INS-1E, primary screen, cell-based, 5 mM glucose, NPC library (AID 1117329;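 active = compound raises insulin release from rat beta cells at 5 mM glucose, no numeric limit stated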); details: rat INS-1E insulin secretion, at 10 µM, stronger effect = higher value
# [4] = growth inhibition of GSK3B-pretreated HCT116 cells – cell-based, CellTiter-Glo, 0.2 to 20 µM (AID 1117336;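 active = compounds lowering colon cancer cell viability after pretreatment blocking the GSK3B kinase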); details: HCT116 viability after GSK3B inhibitor, at 20 µM, stronger effect = higher value
# [5] = inhibition of endothelial tube formation, primary screen, imaging, VEGF stimulated, CD31 staining, tube area, NPC library (AID 1117340;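 active = compound that reduces growth-factor-driven endothelial tube area in a mixed cell culture, no cutoff stated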); details: VEGF-stimulated ADSC/ECFC co-culture, at 10 µM, stronger effect = higher value
# [6] = glucagon-like peptide 1 release enhancers, primary assay, NCI-H716 cell line, NPC library (AID 1117341;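 active = compound raises GLP1 secretion from the human gut endocrine cells, with no numeric limit stated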); details: NCI-H716 cells, at 10 µM, stronger effect = higher value
# [7] = HCT116 colon cancer cell growth inhibition, primary screen, CellTiter-Glo luminescence, NPC library (AID 1117342;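 active = compounds that lower survival of HCT116 colon cancer cells in the luminescence readout, no numeric limit stated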); details: at 20 µM (top of the series)
# [8] = CellTiter-Glo luminescent readout of SW480 viability loss, NPC library primary (AID 1117343;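 active = compounds that lower viability of the colon cancer cells in the luminescence readout, with no numeric limit stated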); details: CellTiter-Glo luminescence; at 20 µM (top of the series) unless noted
# [9] = decreased DLD-1 cellular survival, CellTiter-Glo luminescent readout, NPC compound collection, primary HTS (AID 1117346;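 active = compounds that lower survival of DLD-1 colon cancer cells in the luminescence readout, no cutoff given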); details: DLD-1 viability, CellTiter-Glo luminescence; at 20 µM (top of the series)
# [10] = differential killing of epithelial or mesenchymal cells, primary screen, imaging, PC-3E GFP, TEM4-18 mCherry, co-culture (AID 1345086;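 active = compounds killing one labelled cell type while sparing the other, by normalised counts and ratio limits, not self-fluorescent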;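 for all read-outs here: cells exposed to compound for 72 h before imaging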;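 for red/green cell ratio (normalised): normalised mesenchymal count divided by normalised epithelial count so high means epithelial killing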); details: imaging cell counts, at 1 µM; for red/green cell ratio (normalised): actives lie on both sides, counts scaled to control wells, 1 = unselective
# [11] = sensitizers of A549 cells to miR-34 induction, primary screen, imaging, A549 dox-inducible miR-34, nuclei and caspase counts (AID 1347080;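 active = compounds whose cell count with miR-34 switched on is under 0.7 times the count with it off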); details: A549 miR-34 inducible, Hoechst nuclei count, 48 h
# [12] = biological target: NAD(+) hydrolase SARM1 (Homo sapiens) (UniProt Q6SZW1); test: SARM1 TIR NADase inhibitors, cell lysate, NAD-Glo luminescence (AID 1508614;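 active = compound whose remaining NAD level is above about 45 nM, limit read from the data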;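 note: higher remaining NAD means stronger inhibition of SARM1 NADase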); details: SAM-TIR HEK293T lysate NADase, at 1 µM, stronger effect = higher value
# Chain of NAD(+) hydrolase SARM1 (Homo sapiens) (Q6SZW1 whole entry, looked up): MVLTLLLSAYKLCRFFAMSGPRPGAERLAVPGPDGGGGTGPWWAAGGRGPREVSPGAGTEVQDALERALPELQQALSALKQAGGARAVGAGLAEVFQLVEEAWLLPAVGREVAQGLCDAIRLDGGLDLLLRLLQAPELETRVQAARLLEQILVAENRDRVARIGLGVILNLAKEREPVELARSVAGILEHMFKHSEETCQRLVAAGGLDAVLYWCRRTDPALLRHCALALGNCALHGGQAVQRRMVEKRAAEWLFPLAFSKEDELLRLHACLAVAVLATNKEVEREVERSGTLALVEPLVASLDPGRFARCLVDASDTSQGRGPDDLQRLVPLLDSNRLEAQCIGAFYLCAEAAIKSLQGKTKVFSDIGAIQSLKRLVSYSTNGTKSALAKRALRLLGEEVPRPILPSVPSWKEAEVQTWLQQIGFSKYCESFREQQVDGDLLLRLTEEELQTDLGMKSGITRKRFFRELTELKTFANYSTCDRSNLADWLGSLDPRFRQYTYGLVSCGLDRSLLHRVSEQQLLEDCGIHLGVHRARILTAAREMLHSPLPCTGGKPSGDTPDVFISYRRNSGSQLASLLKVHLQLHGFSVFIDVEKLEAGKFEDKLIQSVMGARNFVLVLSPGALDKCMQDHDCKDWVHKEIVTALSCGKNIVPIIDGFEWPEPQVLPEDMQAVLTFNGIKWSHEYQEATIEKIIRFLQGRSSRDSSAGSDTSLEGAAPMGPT
# [13] = survival rescue of mitochondrial mutant cells in low glucose, primary screen, MELAS cybrids, Rieske KO mouse fibroblasts, CellTiter-Glo (AID 1508586;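 active = mean z-score across replicates of 1.96 or higher in either the MELAS or the Rieske mutant cell line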;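 note: z relative to plate mean and SD of compound and empty wells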)
# [14] = viability rescue of complex I mutant cybrids, primary screen, cell-based, galactose medium, ATP luminescence (AID 1645843;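 active = z-score of at least 1.8 in each of two replicates, scored against plate mean and spread of sample wells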;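 note: positive z means more ATP and so rescue of galactose-driven cybrid death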); details: complex I mutant cybrid cells, 72 h, stronger effect = higher value
# [15] = measured here: epithelial PC-3E GFP cell survival
# [16] = measured here: mesenchymal TEM4-18 mCherry cell survival
# [17] = stronger effect = lower value, cell number ratio, induced over uninduced
# [18] = measured here: relative caspase fold change +Dox/-Dox
# [19] = measured here: total cells with miR-34 induction, stronger effect = lower value
# [20] = measured here: total cells without miR-34 induction
# [21] = MELAS cybrid survival, CellTiter-Glo 48 h, stronger effect = higher value
# [22] = Rieske KO mouse fibroblast survival, CellTiter-Glo 72 h
smiles,measurement,setting,value
CCN(CC)CCOc1ccc2c(c1)C(=O)c1cc(OCCN(CC)CC)ccc1-2,parasite load remaining,[1],151% (inactive) and 24.6% (inactive)
same,viability,[1],84.5% and 89%
same,nuclear beta-catenin stimulation,[2]; at 10 µM,8.6% (inactive)
same,nuclear beta-catenin stimulation,"[2]; stimulation, at 2 µM",0.3%
same,insulin secretion stimulation,[3],3.7% (inactive)
same,viability decrease,[4],-16.4% (inactive)
same,tube area decrease,[5],13% (inactive)
same,GLP1 secretion stimulation,[6],3.6% (inactive)
same,inhibition of viability,[7],52.8% (active)
same,viability decrease (inhibition),[8],95.3% (active)
same,viability decrease (inhibition),[9],38.8% (inactive)
same,red/green cell ratio (normalised),[10],1.18 (inactive)
same,normalised cell number,[10]; [15],0.79
same,normalised cell number,[10]; [16],0.93
same,fold change,[11]; [17],0.841 (inactive)
same,fold change,[11]; [18],3.57
same,cell count,[11]; [19],9990
same,cell count,[11]; [20],11900
same,remaining NAD,[12],10 nM (inactive)
O=c1[nH]c(=O)c2ccccc2o1,nuclear beta-catenin stimulation,[2]; at 10 µM,0.9% (inactive)
same,nuclear beta-catenin stimulation,"[2]; stimulation, at 2 µM",0.3%
same,insulin secretion stimulation,[3],-1.9% (inactive)
same,viability decrease,[4],-6.75% (inactive)
same,tube area decrease,[5],10.2% (inactive)
same,GLP1 secretion stimulation,[6],0.9% (inactive)
same,inhibition of viability,[7],-33.3% (inactive)
same,viability decrease (inhibition),[8],102% (active)
same,viability decrease (inhibition),[9],-5.5% (inactive)
same,red/green cell ratio (normalised),[10],0.79 (inactive)
same,normalised cell number,[10]; [15],1.11
same,normalised cell number,[10]; [16],0.88
same,fold change,[11]; [17],0.86 (inactive)
same,fold change,[11]; [18],0.838
same,cell count,[11]; [19],8540
same,cell count,[11]; [20],9930
same,remaining NAD,[12],10 nM (inactive)
O=C(Nc1ccc(C(=O)O)c(O)c1)c1ccccc1,parasite load remaining,[1],47.9% (inactive)
same,viability,[1],101%
same,nuclear beta-catenin stimulation,[2]; at 10 µM,0.3% (inactive)
same,nuclear beta-catenin stimulation,"[2]; stimulation, at 2 µM",0.4%
same,insulin secretion stimulation,[3],-1.2% (inactive)
same,viability decrease,[4],1.7% (inactive)
same,tube area decrease,[5],7.2% (inactive)
same,GLP1 secretion stimulation,[6],-0.4% (inactive)
same,inhibition of viability,[7],-1.1% (inactive)
same,viability decrease (inhibition),[8],74.5% (active)
same,viability decrease (inhibition),[9],0.8% (inactive)
same,red/green cell ratio (normalised),[10],1.04 (inactive)
same,normalised cell number,[10]; [15],0.89
same,normalised cell number,[10]; [16],0.92
same,fold change,[11]; [17],0.856 (inactive)
same,fold change,[11]; [18],5.2
same,cell count,[11]; [19],11700
same,cell count,[11]; [20],13700
same,remaining NAD,[12],10 nM (inactive)
CN(C)CCCOc1nn(Cc2ccccc2)c2ccccc12,nuclear beta-catenin stimulation,[2]; at 10 µM,2.1% (inactive)
same,nuclear beta-catenin stimulation,"[2]; stimulation, at 2 µM",0.5%
same,insulin secretion stimulation,[3],86.5% (active)
same,viability decrease,[4],21.7% (inactive)
same,tube area decrease,[5],12.8% (inactive)
same,GLP1 secretion stimulation,[6],6% (inactive)
same,inhibition of viability,[7],46% (inactive)
same,viability decrease (inhibition),[8],82.6% (active)
same,viability decrease (inhibition),[9],84.1% (active)
same,red/green cell ratio (normalised),[10],0.88 (inactive)
same,normalised cell number,[10]; [15],1.01
same,normalised cell number,[10]; [16],0.89
same,z-score,[13]; [21],-0.315 (inactive) and 0.45 (inactive) and -0.608 (inactive)
same,z-score,[13]; [22],-0.145 and 0.0321 and -1.45
same,remaining NAD,[12],10 nM (inactive)
same,z-score,[14],-0.89 (inactive)
C[N+](C)(C)CCCCCCCCCC[N+](C)(C)C,parasite load remaining,[1],84.1% (inactive) and 61.8% (inactive) and 73.4% (inactive)
same,viability,[1],80.8% and 105% and 148%
same,nuclear beta-catenin stimulation,[2]; at 10 µM,-0.1% (inactive)
same,nuclear beta-catenin stimulation,"[2]; stimulation, at 2 µM",-0.9%
same,insulin secretion stimulation,[3],1.7% (inactive)
same,viability decrease,[4],17.6% (inactive)
same,tube area decrease,[5],-2.9% (inactive)
same,GLP1 secretion stimulation,[6],0.7% (inactive)
same,inhibition of viability,[7],2.9% (inactive)
same,viability decrease (inhibition),[8],-8.7% (inactive)
same,viability decrease (inhibition),[9],-0.3% (inactive)
same,red/green cell ratio (normalised),[10],0.87 (inactive)
same,normalised cell number,[10]; [15],1.13
same,normalised cell number,[10]; [16],0.99
same,z-score,[13]; [21],-0.278 (inactive) and -0.415 (inactive) and 0.382 (inactive)
same,z-score,[13]; [22],-0.149 and -1.14 and 0.433
same,remaining NAD,[12],10 nM (inactive)
same,z-score,[14],0.27 (inactive) and 0.14 (inactive)
